The source of these data is PubChem BioAssay AID995 (National Center for Advancing Translational Sciences (NCATS), 2007).

In all, about 72,000 compounds went through this assay and about 710 (0.99%) were called active. Entries that show only a call come without a potency. Another 7% or so got no clear call; they are omitted. Calls follow the shape of the dose curve; as a rule, active = well fitted inhibition curve with a large enough effect; inconclusive = small, poorly fitted or top-dose-only effect; inactive = no such curve, though single readings can be large or run the other way. The sample as a whole holds a higher share of actives than the screen did.
Potency is read from the fitted curve at half-maximal effect.

This assay is described as follows: qHTS Assay for Inhibitors of the ERK Signaling Pathway using a Homogeneous Screening Assay. Also: nearly all actives have a fitted effect of over 55% in size. Conditions: HEK293-V1b, vasopressin-stimulated pERK AlphaScreen; series mostly up to 57.5 µM. From the text: qHTS Assay for Inhibitors of the ERK Signaling Pathway using a Homogeneous Screening Assay
NIH Chemical Genomics Center [NCGC]
NIH Molecular Libraries Screening Centers Network [MLSCN]
Assay Submitter (PI): Dr. Wei Zheng, NCGC/NIH
The Ras/extracellular-signal-regulated kinase (ERK) mitogen activated protein (MAP) kinase signaling pathway (ERK1/2 cascade) plays is a key role in transmitting signals from the cell surface to the nucleus (Nishida and Gotoh 1993; Chang and Karin, 2001). The cascade is initiated by the small G-protein Ras, which recruits Raf […], where activation occurs. Alternatively, this pathway can be activated by elevating intracellular cAMP.
Activation of the ERK pathway is essential in increased cell division and cell survival. Sustained and constitutive activation of the ERK pathway, however, has been linked to uncontrolled cell proliferation, increased cell survival, and tumor progression. Thus, the ERK has been as an attractive target for cancer chemotherapy in the past few years (Sebolt-Leopold and Herrera, 2004). Given its physiological and pathological importance, assessment of ERK phosphorylation has been broadly performed in both basic research and drug discovery. Most assays for the measurement of ERK phosphorylation use the antibody-based detection methods, such as western blot and ELISA. These assays require multiple reagent additions with cell wash steps and are not suitable for high throughout screening.
The current cell-based ERK phosphorylation assay was performed using AlphaScreen platform. AlphaScreen is a two bead-based proximity-dependent chemical energy transfer luminescent assay platform. The assay reagents (ERK SureFire(TM) kit) were supplied from TGR BioSciences (Australia). In the presence of specific antibodies, phosphorylated ERK will bring "donor" and "acceptor" beads to a proximity range (<200 nm), and subsequently lead a chemical luminescent reaction upon exciting donor beads with 680 nm laser. To exclude the assay-related false positives, we used a biotinylated rabbit IgG to perform counter-screen. The biotinylated antibody mimics the phosphorylated ERK1/2 for bringing streptavidin coated beads and protein-A coated beads to a proximity range for the AlphaScreen detection.
NCGC Assay Protocol Summary:
HEK293 cells stably expressing type-1 vasopressin receptor (V1b) were maintained in DMEM medium (Invitrogen, Carlsbad, CA) at 37C under a humidified atmosphere containing 5% CO2 and 95% air. The medium contained 10% FBS, 2 mM L-glutamine, non-essential amino acid, pyruvate and 50 U/ml penicillin and 50 ug/ml streptomycin (Invitrogen). The aliquots of frozen cells were stored at -135C and used for the compound screening. All compounds were screened as titrations from 0.6 nM to 46 uM final concentration. Vasopressin was used to stimulate the ERK phosphorylation pathway. The ERK phosphorylation in cells was determined using an AlphaScreen assay kit provided by PerkinElmer. Data were normalized to the controls for basal activity (DMSO only) and 100% activation (25 nM vasopressin). AC50 values were determined from concentration-response data modeled with the standard Hill equation.
(1) Seed 4 ul/well of resuspended frozen HEK293 cells containing 2000 cells in white 1536-well plates for overnight with 1% FBS at 37C under a humidified atmosphere containing 5% CO2 and 95% air.
(2) Add 23 nL compounds in DMSO solution. The final titration was 0.6 nM to 46 uM.
(3) Incubate at 37C for 30 min.
(4) Dispense 0.5uL vasopressin (25 nM in final)
(5) Incubate at 37C for 5 min.
(6) Dispense 0.5uL of 1:2 diluted 5x lysis buffer.
(7) Incubate at 37C for 10 min.
(8) Dispense 1.5uL of mixture of activation buffer and reaction buffer with AlphaScreen beads (streptavidin donor beads and protein-A acceptor beads, 10 ng/well for each).
(9) Incubate at room temperature for 5 hr.
(10) Detect the assay plate in an EnVision plate reader (PerkinElmer) using the AlphaScreen detection mode.
[…]
(qHTS replaces the single test concentration by a dilution series.)
As to `O=C(O)COc1nsnc1N1CCOCC1`, the Potency entry was “inactive”. Turning to `CC(=O)OCC(=O)[C@@]1(O)CCC2C3CCC4=CC(=O)CC[C@]4(C)C3C(=O)C[C@]21C` (stereo not given in full), the Potency result is “inactive”. On the same count and under the same terms, then `Cc1nc2nc(SCC(=O)NCc3ccco3)nn2c(C)c1Cc1ccccc1`, with “inactive”.

As for `O=C(O)C(O)[C@@](O)(Cc1ccc(O)cc1)C(=O)O` (stereo not given in full), the Potency entry is “inactive”.

Turning to `CCC(C)(C)N=C(NC#N)Nc1cccnc1`, the Potency entry was “inactive”. The same measure, in the same setting: then `N#CCC(=O)NC(=O)NCC1CC1`, with “inactive”.

Take `COC(=O)c1ccc(C23CC4(C2)[C@H](CN(Cc2cccnc2)[C@@H]4c2ccccc2)C3c2ccc(Cl)nc2)cc1` (stereo not given in full): the Potency entry is “inactive”. Still for that read-out and setting: to `Oc1cc(O)c2c(c1)OC(c1ccc(O)c(O)c1)C(O)C2` (stereo not given) belongs “inactive”; to `CC1(C)OC2CC(=O)OC[C@@]23C1CC(=O)[C@]1(C)C3CC[C@@]2(C)C(c3ccoc3)OC(=O)C3O[C@@]321` (stereo not given in full), “inactive”. Same read-out and setting: then `CC(C)CO`, with “inactive”; and `Cn1c(=O)c(-c2ccccc2)nc2cnc(N3CCNCC3)nc21`, with “inactive”. `O=C(OCC(COC(=O)c1ccccc1)(COC(=O)c1ccccc1)COC(=O)c1ccccc1)c1ccccc1`: the Potency entry is “inactive”. Same read-out and setting: to `CCCN(C/C=C\I)[C@@H]1CCc2cccc(O)c2C1` belongs “inactive”; to `Fc1ccc2[nH]c3c(N4CCSCC4)ncnc3c2c1`, 12.6 µM (active).

For `O=C(O)c1nn(-c2ccc(Cl)cc2)c2c1C(=O)c1ccccc1C2=O`, the activity, negative = inhibition is -10.9% [at 11.5 µM] (inactive).

Turning to `N#Cc1ccccc1-c1ccc2ncnc(NCc3cccnc3)c2c1`, the Potency entry is “inactive”.

As to `Nc1nc2[nH]c(=O)c(=O)[nH]c2c(=O)[nH]1`, the Potency result was “inactive”. Same read-out and setting: to `O=C(O)C1CCN(c2ncnc3ccc(-c4ccccc4C(F)(F)F)cc23)CC1` belongs “inactive”. On the same count and under the same terms, to `COC(=O)[C@@H]1C[C@@]2(O)[C@@H](O)[C@@H](O)[C@@H](O)C[C@H]2N1Cc1ccc(C)s1` belongs “inactive”. Still for that read-out and setting: to `CCCCCCCCCCCC(=O)O[C@H](CC(=O)O)C[N+](C)(C)C` belongs “inactive”.

With `Cn1c(=O)[nH]c(=O)c2c1nc(Br)n2CCCCSc1nc2ccccc2o1`, the Potency was 31.6 µM (active). `C[C@@H](N)[C@@H](C)Cc1ccccc1`: the activity, negative = inhibition is -2.1% [at 11.5 µM] (inactive).

Regarding `CCN1CCCC1CNc1ncnc2c1[nH]c1ccc(F)cc12` (stereo not given), the Potency result is “inactive”.

For the compound `COC(=O)[C@@H]1C[C@@]2(O)[C@H](O)[C@H](O)[C@H](O)C[C@H]2N1Cc1ccc(C)s1`, the Potency entry is “inactive”. Regarding `C=C[C@](C)(O)CCC1C(=C)CCC2[C@@](C)(CO)CCC[C@@]12C` (stereo not given in full), the Potency entry was “inactive”. On to `COc1ccc(-c2nn3c(-c4ccccc4)nnc3s2)cc1OC`, for which the Potency was 7.94 µM (active). As for `COc1ccc(CC(=O)Nc2ccc(-c3nnc(-c4ccccc4)o3)cc2)cc1`, the Potency entry is “inactive”. For `CO[C@H]1COC(=O)[C@@H](OCc2ccccc2)/C=C\[C@H](C)[C@@H](OC)COC(=O)[C@H](OCc2ccccc2)/C=C\[C@@H]1C`, the activity, negative = inhibition is 30% [at 11.5 µM] (inactive).

As to `COc1ccc(-c2nc(SCC(=O)N3CCOCC3)n[nH]2)cc1`, the Potency result is “inactive”. Still for that read-out and setting: then `Cc1ccnc(-n2sc3ccccc3c2=O)n1`, with 39.8 µM (active); and `COc1cc(-c2nn3c(-c4cccc(C)c4)nnc3s2)cc(OC)c1OC`, with “inactive”. Still for that read-out and setting: then `O=C(CCc1ccccc1)Nc1cccc(-c2nnc(-c3ccco3)o2)c1`, with 25.1 µM (active). The same measure, in the same setting: then `O=C(Nc1ccccc1)N[C@H]1C[C@H](C(=O)O)Nc2cc(Cl)cc(Cl)c21`, with “inactive”; and `CCC(CCC(C)C1CCC2C3CC=C4CC(O)CC[C@@]4(C)C3CC[C@@]12C)C(C)C` (stereo not given in full), with “inactive”.

Turning to `COc1ccc(-c2nc3cnc(N(C)C)nc3n(Cc3cccs3)c2=O)cc1`, the Potency entry was “inactive”. On to `COC(=O)NC(c1ccccc1)[C@]1(C(C)=O)CCCC1=O` (stereo not given in full), for which the activity, negative = inhibition was -3.18% [at 11.5 µM] (inactive). Same read-out and setting: then `Clc1ccc(C=Nc2ccc3c(c2)Cc2ccccc2-3)c(Cl)c1`, with 9.67% [at 11.5 µM] (inactive). As for `Cc1cc(C)cc(N)c1`, the Potency entry is “inactive”.

`CCCn1c(-c2ccc(F)cc2)nc2c(NCC3CCCN3CC)nc(C)nc21` (stereo not given): the Potency entry is “inactive”. Turning to `N#C/C(=C\c1ccc(O)c(O)c1)C(N)=O`, the Potency result was “inactive”.

On to `O=C(Nc1c[nH]c(=O)[nH]c1=O)Oc1ccccc1`, for which the activity, negative = inhibition is -1.65% [at 11.5 µM] (inactive).

In the case of `CC1O[C@@H](Oc2c(-c3ccc(O)c(O)c3)oc3cc(O)cc(O)c3c2=O)C(O)C(O)C1O` (stereo not given in full), the Potency entry was “inactive”.

With `O=C(O)c1ccc(C(=O)c2ccccc2C(=O)O)cc1C(=O)O`, the activity, negative = inhibition was 14.2% [at 11.5 µM] (inactive).

For `Cc1ccnc(SCCn2c(Br)nc3c2c(=O)[nH]c(=O)n3C)n1`, the Potency entry is “inactive”. Same read-out and setting: to `CC(=O)c1ccc(-n2nnnc2SCC(=O)N2CCN(C(=O)c3ccco3)CC2)cc1` belongs “inactive”; to `O=C(CSc1nnc(-c2cnccn2)n1Cc1ccco1)c1ccc(Cl)c(Cl)c1`, “inactive”. Consider `COc1ccccc1CNc1cc(-c2ccccc2CN(C)C)ncn1`, for which the Potency entry was “inactive”. On the same count and under the same terms, to `O=C(c1csnn1)N1CCC2(CCN(Cc3nccs3)CC2)CC1` belongs “inactive”; to `C/C(=C\C(=O)c1ccccc1)Nc1cccc(O)c1`, 7.94 µM (active). As to `COC(=O)[C@@]1(Cc2ccc(OC)cc2)[C@H]2c3cc(C(=O)N4CCCC4)n(Cc4ccc(OC(F)(F)F)cc4)c3C[C@H]2CN1C(=O)c1ccccc1`, the Potency entry was “inactive”. As for `NCCCNCCCCN(CCCN)/[N+]([O-])=N/O`, the Potency result is “inactive”. Turning to `CCOC(=O)c1cnc(SCC(=O)NCc2ccco2)nc1N`, the Potency was 25.1 µM (active). Same read-out and setting: then `C=CC(=C)CCC=C(C)C`, with “inactive”. With `CC(C)(O)CCC(O)[C@@](C)(O)C1CC[C@]2(O)C3=CC(=O)C4CC(O)C(O)C[C@]4(C)C3CC[C@]12C` (stereo not given in full), the Potency result is “inactive”. The same measure, in the same setting: to `Oc1ccc(O)c2c(O)cccc12` belongs “inactive”. `CCCCNc1nc(C)nc2c1nc(-c1ccccc1)n2CCCCN(CC)CC`: the Potency result is “inactive”. On to `Cc1c(O)cc(O)c2c(=O)c(-c3ccc(O)cc3)coc12`, for which the Potency result is “inactive”. For `CCOc1ccccc1-n1c(SCC(=O)NCc2ccco2)nnc1-c1ccncc1`, the Potency entry was “inactive”.

Regarding `Fc1cccc(/C=N\N=C/c2cccc(F)c2)c1`, the Potency entry was “inactive”.

As for `COc1ccccc1N1CCN(C[C@@H]2CN3C(=O)N(C)c4ccccc4C3=N2)CC1`, the Potency entry is “inactive”.
